According to the supplement of paper PMC10849652:
About 7,900 targets were measured; listed, in parts, are those with a hit and a random draw of the rest. About 0.6% of all pairs of compound and target were hits.

Key:
Experiment in all cases: log2 fold change, soluble protein after heating vs DMSO (PISA); higher = thermal stabilisation; K562 cells, 10 uM, 30 min; active = over 0.2 and 3.5 SD of the protein, either way, in both replicates (recomputed)
erlotinib = compound: C#Cc1cccc(Nc2ncnc3cc(OCCOC)c(OCCOC)cc23)c1 [erlotinib]
Summary of the method: (§1)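 Aliquots of K562 cells (2×10^6 cells/mL) treated with 10 μM compound for 30 min were heated for 3 min over 48°C-58°C. After pooling and extraction in PBS with 0.5% NP-40 at 4°C, soluble protein from a 21,000xg, 90 min spin was quantified by TMTpro 16plex LC-MS/MS with channel sums equalised. Thermal stability is expressed against control samples, from duplicates, as a log2 fold change.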

[1] = compound: C/C(=N\NC(=O)C1=CC(=CC=C1)S(=O)(=O)N2CCOCC2)/C3=C(C=CC(=C3)Cl)O
Summary of the method: as §1

[2] = compound: C1=CC(=C(C=C1Cl)C2=NC3=NC=CN=C3C(=N2)NC4=CC=NC=C4)F
Summary of the method: as §1

[3] = compound: C1=CC(=CC=C1C2=NC3=C(N2)C=C(C=C3)C(=O)N)OC4=CC=C(C=C4)Cl
Summary of the method: as §1

[4] = compound: C1=CC2=C(C=CC(=C2)/C=C\3/C(=O)NC(=NCC4=CC=CS4)S3)N=C1
Summary of the method: as §1

[5] = compound: C1=CC2=NC=CN=C2C=C1/C=C/3\C(=O)NC(=O)S3
Summary of the method: as §1

[6] = compound: C1=CC=C(C=C1)C2=NC(=C(N2)C3=CC=NC=C3)C4=CC(=C(C=C4)Cl)O
Summary of the method: as §1

[7] = compound: C1=CC=C2C(=C1)C3=NNC4=CC=CC(=C43)C2=O
Summary of the method: as §1

[8] = compound: C1CCN(C1)C(=O)NC2=CC=CC(=C2)NC3=NC=C(C(=N3)NCCC4=CN=CN4)Br
Summary of the method: as §1

[9] = compound: C1CN(CCC1(CC2=CC=C(C=C2)Cl)N)C3=NC=NC4=C3C=CN4
Summary of the method: as §1

IRAK-1-4 Inhibitor I = compound: C1COCCN1CCN2C3=CC=CC=C3N=C2NC(=O)C4=CC(=CC=C4)[N+](=O)[O-] [IRAK-1-4 Inhibitor I]
Summary of the method: as §1

ibrutinib = compound: C=CC(=O)N1CCC[C@@H](n2nc(-c3ccc(Oc4ccccc4)cc3)c3c(N)ncnc32)C1 [ibrutinib]
Summary of the method: as §1

[10] = compound: CC(=O)c1cnc2ccc(-c3cc(Cl)c(O)c(Cl)c3)nc2c1N[C@H]1CC[C@H](CN(C)C)CC1
Summary of the method: as §1

ralimetinib = compound: CC(C)(C)Cn1c(N)nc2ccc(-c3[nH]c(C(C)(C)C)nc3-c3ccc(F)cc3)nc21 [ralimetinib]
Summary of the method: as §1

[11] = compound: CC(C)(O)CC(=O)NCCn1ccc2ncnc(Nc3ccc(Oc4cccc(C(F)(F)F)c4)c(Cl)c3)c21
Summary of the method: as §1

[12] = compound: CC(C)C1=C2N=C(C=C(N2N=C1)NCC3=CC=CC=C3)NCCCCCCN
Summary of the method: as §1

[13] = compound: CC(C)C[C@@H](C=O)NC(=O)[C@H](CC(C)C)NC(=O)[C@H](CC(C)C)NC(=O)OCc1ccccc1
Summary of the method: as §1

pinometostat = compound: CC(C)N(C[C@H]1O[C@@H](n2cnc3c(N)ncnc32)[C@H](O)[C@@H]1O)[C@H]1C[C@@H](CCc2nc3cc(C(C)(C)C)ccc3[nH]2)C1 [pinometostat]
Summary of the method: as §1

[14] = compound: CC1=C(C(CC(=O)N1)C2=CC=C(C=C2)C(F)(F)F)C(=O)NC3=C(C=C4C(=C3)C=NN4)F
Summary of the method: as §1

[15] = compound: CC1=C(C2=C(C=C1)C(=O)C3=CC=CC=C3N2CCCN)C
Summary of the method: as §1

Measured: log2 fold change

XRCC6 (UniProt P12956)
Sequence of UniProt P12956 (P12956 whole entry, looked up): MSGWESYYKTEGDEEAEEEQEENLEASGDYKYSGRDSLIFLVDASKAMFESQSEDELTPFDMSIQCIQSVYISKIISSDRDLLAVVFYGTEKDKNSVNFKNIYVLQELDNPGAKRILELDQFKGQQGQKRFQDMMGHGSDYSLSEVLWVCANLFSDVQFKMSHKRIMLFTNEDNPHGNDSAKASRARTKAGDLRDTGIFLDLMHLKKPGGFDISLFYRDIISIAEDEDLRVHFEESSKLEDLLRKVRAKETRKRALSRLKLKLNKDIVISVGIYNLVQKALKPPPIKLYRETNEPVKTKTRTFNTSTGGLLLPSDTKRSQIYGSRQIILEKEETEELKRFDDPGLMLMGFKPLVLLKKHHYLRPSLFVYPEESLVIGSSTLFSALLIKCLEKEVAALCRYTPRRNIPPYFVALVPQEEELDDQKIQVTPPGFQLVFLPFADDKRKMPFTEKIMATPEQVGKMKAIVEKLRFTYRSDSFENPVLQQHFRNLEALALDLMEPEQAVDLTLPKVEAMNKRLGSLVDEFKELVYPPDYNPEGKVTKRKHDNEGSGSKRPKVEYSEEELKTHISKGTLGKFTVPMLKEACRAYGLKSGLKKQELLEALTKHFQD
inactive: erlotinib 0.025 | [1] 0.103 | [2] 0.093 | [3] 0.011 | [4] 0.065 | [5] 0.031 | [6] -0.023 | [7] -0.036 | [8] -0.043 | [9] -0.025 | IRAK-1-4 Inhibitor I -0.046 | ibrutinib -0.057 | [10] -0.12 | ralimetinib -0.004 | [11] -0.124 | [12] -0.195 | [13] 0.074 | pinometostat -0.01 | [14] -0.001 | [15] -0.008

USP14 (UniProt P54578)
Sequence of UniProt P54578 (P54578 whole entry, looked up): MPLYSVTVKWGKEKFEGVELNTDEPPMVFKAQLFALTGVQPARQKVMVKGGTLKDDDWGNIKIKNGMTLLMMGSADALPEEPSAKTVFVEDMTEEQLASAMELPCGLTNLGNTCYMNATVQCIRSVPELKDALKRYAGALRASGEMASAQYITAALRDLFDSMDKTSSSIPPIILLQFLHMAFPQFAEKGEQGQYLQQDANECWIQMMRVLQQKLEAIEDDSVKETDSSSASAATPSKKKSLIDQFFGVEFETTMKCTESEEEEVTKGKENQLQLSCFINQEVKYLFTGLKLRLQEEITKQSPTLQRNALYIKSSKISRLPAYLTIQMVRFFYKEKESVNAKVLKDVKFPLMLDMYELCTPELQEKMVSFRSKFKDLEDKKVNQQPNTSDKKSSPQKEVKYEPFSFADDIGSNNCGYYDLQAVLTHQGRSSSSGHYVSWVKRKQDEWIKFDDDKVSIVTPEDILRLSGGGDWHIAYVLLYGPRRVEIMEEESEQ
inactive: erlotinib -0.027 | [1] 0.03 | [2] 0.084 | [3] -0.014 | [4] -0.04 | [5] 0 | [6] 0.02 | [7] 0.015 | [8] -0.016 | [9] -0.001 | IRAK-1-4 Inhibitor I -0.013 | ibrutinib -0.045 | [10] -0.004 | ralimetinib 0.021 | [11] -0.028 | [12] -0.068 | [13] 0.044 | pinometostat -0.031 | [14] 0 | [15] 0.014

VPS53 isoform 4 (UniProt Q5VIR6)
inactive: erlotinib 0.06 | [1] 0.094 | [2] 0.003 | [3] -0.04 | [4] 0.107 | [5] 0.048 | [6] -0.083 | [7] 0.022 | [8] -0.021 | [9] -0.004 | IRAK-1-4 Inhibitor I -0.035 | ibrutinib 0.011 | [10] -0.046 | ralimetinib -0.022 | [11] -0.101 | [12] -0.142 | [13] 0.095 | pinometostat 0.076 | [14] -0.032 | [15] 0.036

TTI1 (UniProt O43156)
Sequence of UniProt O43156 (O43156 whole entry, looked up): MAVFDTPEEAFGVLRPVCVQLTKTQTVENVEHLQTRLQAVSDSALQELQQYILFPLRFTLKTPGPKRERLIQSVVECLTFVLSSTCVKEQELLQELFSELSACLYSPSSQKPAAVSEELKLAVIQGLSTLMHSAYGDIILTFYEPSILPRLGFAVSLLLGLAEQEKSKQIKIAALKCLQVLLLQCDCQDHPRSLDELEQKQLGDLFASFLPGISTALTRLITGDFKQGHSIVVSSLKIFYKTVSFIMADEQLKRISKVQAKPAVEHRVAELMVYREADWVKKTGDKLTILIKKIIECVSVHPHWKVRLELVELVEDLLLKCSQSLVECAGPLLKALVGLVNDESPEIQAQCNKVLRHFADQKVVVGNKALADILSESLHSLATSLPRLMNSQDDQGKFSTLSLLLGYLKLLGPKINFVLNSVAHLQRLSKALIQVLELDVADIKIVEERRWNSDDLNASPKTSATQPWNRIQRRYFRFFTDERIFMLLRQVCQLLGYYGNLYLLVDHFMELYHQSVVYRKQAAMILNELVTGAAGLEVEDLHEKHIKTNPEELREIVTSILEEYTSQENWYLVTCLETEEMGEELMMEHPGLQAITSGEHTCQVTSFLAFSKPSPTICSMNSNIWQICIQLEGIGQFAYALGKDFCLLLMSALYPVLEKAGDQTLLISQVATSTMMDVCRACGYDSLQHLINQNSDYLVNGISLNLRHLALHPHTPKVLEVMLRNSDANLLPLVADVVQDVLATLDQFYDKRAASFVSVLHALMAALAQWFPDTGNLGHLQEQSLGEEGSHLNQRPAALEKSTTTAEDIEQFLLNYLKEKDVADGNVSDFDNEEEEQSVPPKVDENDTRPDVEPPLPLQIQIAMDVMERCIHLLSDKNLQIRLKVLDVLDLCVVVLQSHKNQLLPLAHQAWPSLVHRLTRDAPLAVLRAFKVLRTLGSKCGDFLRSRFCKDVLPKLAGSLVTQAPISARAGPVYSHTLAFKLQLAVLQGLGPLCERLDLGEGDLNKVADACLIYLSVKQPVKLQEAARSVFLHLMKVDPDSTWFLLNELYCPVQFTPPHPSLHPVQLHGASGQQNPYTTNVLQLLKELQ
inactive: erlotinib -0.078 | [1] 0.115 | [2] -0.015 | [3] -0.045 | [4] 0.057 | [5] 0.028 | [6] 0.029 | [7] 0.008 | [8] 0.019 | [9] 0.028 | IRAK-1-4 Inhibitor I -0.012 | ibrutinib 0.009 | [10] -0.065 | ralimetinib 0.1 | [11] -0.113 | [12] -0.059 | [13] 0.016 | pinometostat 0.13 | [14] -0.011 | [15] 0.074

WRB (UniProt O00258)
Sequence of UniProt O00258 (O00258 whole entry, looked up): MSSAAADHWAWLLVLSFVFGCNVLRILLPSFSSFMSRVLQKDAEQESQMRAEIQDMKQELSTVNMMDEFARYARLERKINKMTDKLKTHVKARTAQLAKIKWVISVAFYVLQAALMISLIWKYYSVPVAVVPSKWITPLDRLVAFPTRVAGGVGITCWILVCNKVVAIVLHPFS
inactive: erlotinib -0.02 | [1] 0.012 | [2] 0.032 | [3] 0.019 | [4] -0.003 | [5] 0.069 | [6] 0.019 | [7] -0.042 | [8] 0.027 | [9] -0.011 | IRAK-1-4 Inhibitor I 0.006 | ibrutinib 0.014 | [10] -0.074 | ralimetinib 0.004 | [11] 0.015 | [12] 0.043 | [13] -0.043 | pinometostat -0.032 | [14] -0.006 | [15] 0.011

U2AF2 (UniProt P26368)
inactive: erlotinib 0.012 | [1] 0.045 | [2] -0.013 | [3] 0.029 | [4] -0.045 | [5] -0.004 | [6] 0.012 | [7] -0.048 | [8] -0.026 | [9] -0.074 | IRAK-1-4 Inhibitor I -0.069 | ibrutinib 0.029 | ralimetinib 0.03 | [11] -0.011 | [12] -0.102 | [13] 0.028 | pinometostat 0.03 | [14] -0.04 | [15] 0.192
active: [10] -0.313

TXN2 (UniProt Q99757)
Sequence of UniProt Q99757 (Q99757 whole entry, looked up): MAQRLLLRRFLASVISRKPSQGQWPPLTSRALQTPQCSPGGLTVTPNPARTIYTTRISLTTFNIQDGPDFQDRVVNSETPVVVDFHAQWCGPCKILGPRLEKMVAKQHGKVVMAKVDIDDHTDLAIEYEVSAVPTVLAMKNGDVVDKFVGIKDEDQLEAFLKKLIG
inactive: erlotinib -0.035 | [1] -0.022 | [2] 0.093 | [3] -0.032 | [4] 0.086 | [5] 0.098 | [6] -0.02 | [7] 0.029 | [8] 0.029 | [9] 0.005 | IRAK-1-4 Inhibitor I 0.081 | ibrutinib 0.021 | [10] 0.072 | ralimetinib -0.093 | [11] 0.079 | [12] 0.086 | [13] -0.029 | pinometostat -0.048 | [14] 0.086 | [15] 0.041

USP48 isoform 8 (UniProt Q86UV5)
inactive: erlotinib 0.114 | [1] 0.186 | [2] 0.14 | [3] -0.033 | [4] 0.028 | [5] -0.013 | [6] 0.049 | [7] -0.049 | [8] -0.103 | [9] -0.029 | IRAK-1-4 Inhibitor I -0.09 | ibrutinib -0.071 | [10] -0.014 | ralimetinib 0.046 | [11] -0.207 | [12] -0.278 | [13] 0.052 | pinometostat 0.008 | [14] 0.003 | [15] -0.101

UBE2J1 (UniProt Q9Y385)
Sequence of UniProt Q9Y385 (Q9Y385 whole entry, looked up): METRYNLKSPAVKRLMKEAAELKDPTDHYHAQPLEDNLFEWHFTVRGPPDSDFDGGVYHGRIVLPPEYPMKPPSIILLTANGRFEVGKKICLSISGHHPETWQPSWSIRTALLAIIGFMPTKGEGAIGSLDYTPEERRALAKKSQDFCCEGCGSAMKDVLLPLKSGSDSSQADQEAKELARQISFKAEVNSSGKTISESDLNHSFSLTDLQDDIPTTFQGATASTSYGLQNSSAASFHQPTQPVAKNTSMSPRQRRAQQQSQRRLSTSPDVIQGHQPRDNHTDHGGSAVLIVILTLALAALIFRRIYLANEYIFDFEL
inactive: erlotinib 0.053 | [1] 0.063 | [2] -0.033 | [3] 0.045 | [4] 0.148 | [5] 0.054 | [6] 0.043 | [7] 0.036 | [8] -0.097 | [9] 0.012 | IRAK-1-4 Inhibitor I -0.447 | ibrutinib 0.013 | [10] -0.077 | ralimetinib -0.02 | [11] -0.106 | [12] -0.284 | [13] 0.188 | pinometostat 0.096 | [14] 0.101 | [15] -0.047

TXNIP (UniProt Q9H3M7)
active: [15] -0.42
inactive: erlotinib 0.013 | [1] 0.017 | [2] 0.082 | [3] 0.025 | [4] 0.108 | [5] 0.124 | [6] 0.141 | [7] 0.034 | [8] 0.137 | [9] 0.041 | IRAK-1-4 Inhibitor I 0.05 | ibrutinib 0.016 | [10] -0.053 | ralimetinib 0.13 | [11] 0.072 | [12] -0.371 | [13] 0.128 | pinometostat -0.083 | [14] -0.097

UBA1 (UniProt P22314)
Sequence of UniProt P22314 (P22314 whole entry, looked up): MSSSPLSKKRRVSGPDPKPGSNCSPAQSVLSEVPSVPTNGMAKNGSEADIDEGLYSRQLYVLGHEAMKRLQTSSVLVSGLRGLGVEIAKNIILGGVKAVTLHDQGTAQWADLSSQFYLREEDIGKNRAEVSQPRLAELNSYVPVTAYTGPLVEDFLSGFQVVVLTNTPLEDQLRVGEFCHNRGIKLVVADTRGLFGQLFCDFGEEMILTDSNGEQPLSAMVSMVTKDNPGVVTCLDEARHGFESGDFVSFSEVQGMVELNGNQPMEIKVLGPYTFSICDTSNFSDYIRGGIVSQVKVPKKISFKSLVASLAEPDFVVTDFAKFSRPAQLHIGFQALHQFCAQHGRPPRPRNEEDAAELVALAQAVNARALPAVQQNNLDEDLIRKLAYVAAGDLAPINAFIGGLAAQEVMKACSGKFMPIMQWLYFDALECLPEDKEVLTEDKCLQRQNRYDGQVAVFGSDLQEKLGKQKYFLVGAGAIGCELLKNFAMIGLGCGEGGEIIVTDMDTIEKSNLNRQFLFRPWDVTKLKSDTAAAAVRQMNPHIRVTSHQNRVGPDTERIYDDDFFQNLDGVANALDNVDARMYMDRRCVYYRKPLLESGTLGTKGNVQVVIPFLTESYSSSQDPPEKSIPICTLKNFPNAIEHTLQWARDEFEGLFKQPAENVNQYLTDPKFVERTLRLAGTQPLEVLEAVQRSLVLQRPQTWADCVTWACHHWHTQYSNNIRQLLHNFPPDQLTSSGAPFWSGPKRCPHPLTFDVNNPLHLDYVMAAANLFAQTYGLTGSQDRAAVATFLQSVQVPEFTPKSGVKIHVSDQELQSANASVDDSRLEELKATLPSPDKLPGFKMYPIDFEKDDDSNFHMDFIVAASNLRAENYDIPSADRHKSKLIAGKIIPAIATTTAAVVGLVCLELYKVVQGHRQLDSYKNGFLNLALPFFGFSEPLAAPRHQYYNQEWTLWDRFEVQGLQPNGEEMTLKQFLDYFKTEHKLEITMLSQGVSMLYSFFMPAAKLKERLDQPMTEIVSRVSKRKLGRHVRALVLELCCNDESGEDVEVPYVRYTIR
active: [12] -0.363
inactive: erlotinib 0.1 | [1] 0.166 | [2] 0.074 | [3] -0.024 | [4] 0.114 | [5] -0.004 | [6] 0.065 | [7] 0.023 | [8] -0.034 | [9] -0.175 | IRAK-1-4 Inhibitor I -0.145 | ibrutinib -0.058 | [10] -0.047 | ralimetinib 0.068 | [11] -0.15 | [13] -0.055 | pinometostat 0.019 | [14] 0.023 | [15] 0.336

VPS28 (UniProt Q9UK41)
Sequence of UniProt Q9UK41 (Q9UK41 whole entry, looked up): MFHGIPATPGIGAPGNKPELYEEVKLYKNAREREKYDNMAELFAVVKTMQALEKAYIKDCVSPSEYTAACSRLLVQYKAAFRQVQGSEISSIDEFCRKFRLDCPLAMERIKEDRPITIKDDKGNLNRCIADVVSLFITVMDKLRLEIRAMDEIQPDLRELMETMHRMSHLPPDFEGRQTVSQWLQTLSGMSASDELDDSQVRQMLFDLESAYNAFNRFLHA
inactive: erlotinib -0.072 | [1] 0.031 | [2] 0.27 | [3] -0.011 | [4] 0.009 | [5] 0.023 | [6] 0.009 | [7] 0.001 | [8] -0.091 | [9] -0.043 | IRAK-1-4 Inhibitor I -0.052 | ibrutinib 0.058 | [10] -0.018 | ralimetinib -0.051 | [11] -0.13 | [12] -0.189 | [13] 0.027 | pinometostat 0.059 | [14] 0.075 | [15] 0.04

VRK2 (UniProt Q86Y07)
active: [10] 0.32
inactive: erlotinib 0.004 | [1] 0.014 | [2] -0.021 | [3] -0.026 | [4] -0.065 | [5] 0.011 | [6] -0.02 | [7] 0.118 | [8] 0.013 | [9] 0.072 | IRAK-1-4 Inhibitor I 0.004 | ibrutinib 0.003 | ralimetinib 0.21 | [11] -0.088 | [12] 0.027 | [13] 0.074 | pinometostat 0.075 | [14] -0.03 | [15] 0.109

XIAP (UniProt P98170)
Sequence of UniProt P98170 (P98170 whole entry, looked up): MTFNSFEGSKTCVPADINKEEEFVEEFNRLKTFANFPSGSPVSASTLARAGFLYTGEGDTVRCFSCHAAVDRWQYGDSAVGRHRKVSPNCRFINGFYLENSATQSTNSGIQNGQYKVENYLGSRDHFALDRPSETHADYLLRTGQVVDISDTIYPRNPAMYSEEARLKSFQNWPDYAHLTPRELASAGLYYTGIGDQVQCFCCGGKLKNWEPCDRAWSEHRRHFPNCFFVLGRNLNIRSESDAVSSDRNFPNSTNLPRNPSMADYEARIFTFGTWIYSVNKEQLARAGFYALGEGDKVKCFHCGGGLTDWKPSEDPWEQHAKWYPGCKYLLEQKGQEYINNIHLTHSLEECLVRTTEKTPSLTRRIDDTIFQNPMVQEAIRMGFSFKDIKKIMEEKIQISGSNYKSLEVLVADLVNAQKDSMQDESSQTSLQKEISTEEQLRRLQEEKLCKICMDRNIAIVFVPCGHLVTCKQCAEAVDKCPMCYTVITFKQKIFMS
inactive: erlotinib 0.166 | [1] 0.062 | [2] 0.1 | [3] -0.002 | [4] 0.075 | [5] -0.018 | [7] -0.002 | [8] -0.024 | [9] 0.065 | ibrutinib -0.076 | [10] -0.105 | [11] -0.157 | [12] -0.05 | [14] 0 | [15] -0.002

TMEM120A (UniProt Q9BXJ8)
Sequence of UniProt Q9BXJ8 (Q9BXJ8 whole entry, looked up): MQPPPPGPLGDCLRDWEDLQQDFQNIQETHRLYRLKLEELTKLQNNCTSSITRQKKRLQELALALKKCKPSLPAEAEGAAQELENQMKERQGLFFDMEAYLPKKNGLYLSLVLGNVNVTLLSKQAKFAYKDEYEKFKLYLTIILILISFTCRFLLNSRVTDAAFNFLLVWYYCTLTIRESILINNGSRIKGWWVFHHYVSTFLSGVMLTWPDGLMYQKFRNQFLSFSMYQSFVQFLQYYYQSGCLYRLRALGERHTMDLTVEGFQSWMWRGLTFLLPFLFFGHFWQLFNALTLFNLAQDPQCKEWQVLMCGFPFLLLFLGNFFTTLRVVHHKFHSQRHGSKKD
inactive: erlotinib -0.036 | [1] 0.109 | [2] 0.174 | [3] 0.053 | [4] 0 | [5] 0.236 | [6] -0.02 | [7] -0.036 | [8] -0.071 | [9] 0.1 | IRAK-1-4 Inhibitor I -0.066 | ibrutinib -0.183 | [10] -0.068 | ralimetinib -0.003 | [11] -0.429 | [12] -0.006 | [13] -0.078 | pinometostat 0.093 | [14] -0.065 | [15] 0.051

VPS72 isoform 2 (UniProt Q15906)
active: [15] -0.473
inactive: erlotinib -0.017 | [1] -0.062 | [2] 0.053 | [3] -0.108 | [4] 0.04 | [5] -0.094 | [6] -0.054 | [7] -0.134 | [8] 0.056 | [9] 0.028 | ibrutinib 0.119 | [10] 0.033 | ralimetinib -0.122 | [11] -0.177 | [12] 0.133 | [13] -0.117 | [14] -0.092
